The text below walks through data of PubChem BioAssay (EPA / NIEHS).

Activity calls are given as the source filed them. Rule for the calls: active = hit-call score of the fitted dose curve at least 0.9, where 1 is the maximum; inactive = score below 0.9.

What all share (settings): mRNA level, 48 h; actives raise or lower the signal
Read-out in experiment [1]: Paternally Expressed 10 (PEG10), PEG10 (gene 23089)
Description: LTEA_HepaRG_PEG10: Life Technologies and Expression Analysis (LTEA) Assay for Paternally Expressed 10 (PEG10) using HepaRG (AID 2283520). A digest of the protocol:
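Human HepaRG cultures are dosed for 48 h across an eight-point half-log series starting at 100 uM, with 0.5% DMSO as vehicle and baseline. Gain or loss of PEG10 transcript is measured by qRT-PCR and fitted in both directions.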

Read-out in experiment [2]: Nuclear factor NF-kappa-B p105 subunit (Homo sapiens) (UniProt P19838)
Description: LTEA_HepaRG_NFKB1: Life Technologies and Expression Analysis (LTEA) Assay for Nuclear Factor Kappa B Subunit 1 (NFKB1) using HepaRG (AID 2283521).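 Note: differentiated human HepaRG liver cells in serum-free induction medium; TaqMan qRT-PCR transcript normalised to ACTB GAPDH and POLR2A housekeeping genes.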 An outline of the steps:
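HepaRG, 48 h exposure; 8-pt half-log series from 100 uM in 0.5% DMSO; duplicates. Readout: NFKB1 mRNA by qRT-PCR (Fluidigm arrays), housekeeping-normalized. Gain/loss fit vs DMSO baseline.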

Read-out in experiment [3]: Protein phosphatase 2A (PPP2R4), PTPA (gene 5524)
Put plainly: LTEA_HepaRG_PPP2R4: Life Technologies and Expression Analysis (LTEA) Assay for Protein phosphatase 2A (PPP2R4) using HepaRG (AID 2283522). An outline of the steps:
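Cells were plated, cultured 48 h, switched to serum-free induction medium, then dosed for 48 h (8 points, max 100 uM, 0.5% DMSO). RNA was isolated and PPP2R4 expression measured by TaqMan qRT-PCR.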

Read-out in experiment [4]: Phosphatase and tensin (PTEN), PTEN (gene 5728)
Put plainly: LTEA_HepaRG_PTEN: Life Technologies and Expression Analysis (LTEA) Assay for Phosphatase and tensin (PTEN) using HepaRG (AID 2283523). An outline of the steps:
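HepaRG, 48 h exposure, 8-pt half-log series from 100 uM top, 0.5% DMSO vehicle, duplicates. Readout: Fluidigm qRT-PCR of PTEN transcript; housekeeping normalization (ACTB, GAPDH, POLR2A). Gain or loss fitted relative to DMSO baseline.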

Read-out in experiment [5]: solute carrier (SLC22A1), SLC22A1 (gene 6580)
Description: LTEA_HepaRG_SLC22A1: Life Technologies and Expression Analysis (LTEA) Assay for solute carrier (SLC22A1) using HepaRG (AID 2283524).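 For AC50: differentiated human HepaRG liver cells in serum-free induction medium.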 A digest of the protocol:
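qRT-PCR readout (TaqMan, Fluidigm arrays) of SLC22A1 transcript, normalized to three housekeeping genes; bidirectional curve fit relative to 0.5% DMSO vehicle. Differentiated human HepaRG cells, 48 h chemical exposure, top concentration 100 uM, half-log steps, eight points.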

Read-out in experiment [6]: Pyruvate Dehydrogenase Kinase 4 (PDK4), PDK4 (gene 5166)
Put plainly: LTEA_HepaRG_PDK4: Life Technologies and Expression Analysis (LTEA) Assay for Pyruvate Dehydrogenase Kinase 4 (PDK4) using HepaRG (AID 2283525). A digest of the protocol:
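HepaRG (human liver line), 48 h chemical exposure, 8-pt half-log CRC top 100 uM, 0.5% DMSO vehicle, duplicates. Readout: TaqMan qRT-PCR of PDK4 mRNA, housekeeping-normalized; gain/loss fit relative to DMSO baseline.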

Read-out in experiment [7]: Nuclear factor erythroid 2-related factor 2 (Homo sapiens) (UniProt Q16236)
Description: LTEA_HepaRG_NFE2L2: Life Technologies and Expression Analysis (LTEA) Assay for Nuclear factor erythroid 2-related factor 2 (NFE2L2) Transcription Factor using HepaRG (AID 2283527).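 Note: TaqMan qRT-PCR transcript level normalised to ACTB GAPDH and POLR2A housekeeping genes.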 An outline of the steps:
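HepaRG, 48 h dosing, 8-pt half-log series from 100 uM in 0.5% DMSO, duplicates. Read-out: NFE2L2 mRNA by qRT-PCR (ACTB/GAPDH/POLR2A normalization). Bidirectional curve fit vs DMSO baseline.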

Read-out in experiment [8]: succinate dehydrogenase complex iron sulfur subunit B (SDHB), SDHB (gene 6390)
Description: LTEA_HepaRG_SDHB: Life Technologies and Expression Analysis (LTEA) Assay for succinate dehydrogenase complex iron sulfur subunit B (SDHB) using HepaRG (AID 2283528). An outline of the steps:
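Readout is SDHB transcript level by qRT-PCR, normalised to three housekeeping genes and fitted bidirectionally against 0.5% DMSO vehicle. Human HepaRG cells were treated for 48 h at up to 100 uM.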

Read-out in experiment [9]: Signal transducer and activator of transcription 3 (Homo sapiens) (UniProt P40763)
Description: LTEA_HepaRG_STAT3: Life Technologies and Expression Analysis (LTEA) Assay for Signal transducer and activator of transcription (STAT3) using HepaRG (AID 2283529). A digest of the protocol: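 HepaRG, 48 h exposure, 8-pt half-log series (top 100 uM), 0.5% DMSO vehicle, duplicates. Readout: STAT3 transcript by Fluidigm qRT-PCR, housekeeping-normalized; bidirectional fit vs DMSO baseline.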

Read-out in experiment [10]: solute carrier (SLCO1B1), SLCO1B1 (gene 10599)
Put plainly: LTEA_HepaRG_SLCO1B1: Life Technologies and Expression Analysis (LTEA) Assay for solute carrier (SLCO1B1) using HepaRG (AID 2283530). A digest of the protocol:
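HepaRG, serum-free induction medium, 48 h dosing, 8-pt half-log from 100 uM, 0.5% DMSO vehicle, duplicates. Readout: SLCO1B1 mRNA, qRT-PCR, ACTB/GAPDH/POLR2A normalization; up or down fit vs DMSO.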

Read-out in experiment [11]: sulfotransferase 2A1 (SULT2A1), SULT2A1 (gene 6822)
Put plainly: LTEA_HepaRG_SULT2A1: Life Technologies and Expression Analysis (LTEA) Assay for sulfotransferase 2A1 (SULT2A1) using HepaRG (AID 2283531). A digest of the protocol:
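Transcript levels of SULT2A1, quantified by qRT-PCR and normalized to three housekeeping genes, serve as the readout. Human HepaRG cultures receive test chemicals for 48 h at up to 100 uM in half-log steps, with 0.5% DMSO vehicle.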

Read-out in experiment [12]: Transforming Growth Factor (TGFA), TGFA (gene 7039)
Description: LTEA_HepaRG_TGFA: Life Technologies and Expression Analysis (LTEA) Assay for Transforming Growth Factor (TGFA) using HepaRG (AID 2283532). An outline of the steps:
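qRT-PCR read-out of TGFA transcript, normalized to three housekeeping genes, fitted bidirectionally against 0.5% DMSO baseline. Human HepaRG cultures received chemicals for 48 h at eight half-log concentrations, top 100 uM.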

Read-out in experiment [13]: Transforming Growth Factor (TGFB1), TGFB1 (gene 7040)
Put plainly: LTEA_HepaRG_TGFB1: Life Technologies and Expression Analysis (LTEA) Assay for Transforming Growth Factor (TGFB1) Transporter using HepaRG (AID 2283533). A digest of the protocol:
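HepaRG, 48 h post-plating, switched to serum-free induction medium; chemicals 100 uM top, half-log, 8 pts, 0.5% DMSO, dup; 48 h exposure; RNA → Fluidigm TaqMan qRT-PCR; norm ACTB/GAPDH/POLR2A; bidirectional fit vs DMSO.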

Read-out in experiment [14]: TIMP1, TIMP1 (gene 7076)
Description: LTEA_HepaRG_TIMP1: Life Technologies and Expression Analysis (LTEA) Assay for TIMP1 using HepaRG (AID 2283534). An outline of the steps: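 Readout is TIMP1 mRNA level measured by qRT-PCR and normalized to three housekeeping genes. Human HepaRG cells were treated for 48 h in duplicate at eight concentrations up to 100 uM (0.5% DMSO); gain or loss fitted against DMSO.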

Read-out in experiment [15]: Tumor necrosis factor receptor 1 (TNFRSF1A), TNFRSF1A (gene 7132)
Description: LTEA_HepaRG_TNFRSF1A: Life Technologies and Expression Analysis (LTEA) Assay for Tumor necrosis factor receptor 1 (TNFRSF1A) using HepaRG (AID 2283535). A digest of the protocol: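 Read-out is TNFRSF1A transcript level by TaqMan qRT-PCR, normalized to three housekeeping genes, scored as gain or loss of signal versus 0.5% DMSO. Human HepaRG cells received test chemicals for 48 h at up to 100 uM (half-log series).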

Read-out in experiment [16]: Thyroid Hormone Responsive (THRSP), THRSP (gene 7069)
Put plainly: LTEA_HepaRG_THRSP: Life Technologies and Expression Analysis (LTEA) Assay for Thyroid Hormone Responsive (THRSP) using HepaRG (AID 2283536). An outline of the steps:
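qRT-PCR read-out (Fluidigm TaqMan), housekeeping-normalized (ACTB/GAPDH/POLR2A). HepaRG, 48 h chemical exposure, 8-pt half-log series from 100 uM in 0.5% DMSO, duplicates. Bidirectional curve fit vs 0.5% DMSO baseline.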

Read-out in experiment [17]: Cellular tumor antigen p53 (Homo sapiens) (UniProt P04637)
Put plainly: LTEA_HepaRG_TP53: Life Technologies and Expression Analysis (LTEA) Assay for Tumor Protein P53 (TP53) using HepaRG (AID 2283537). An outline of the steps: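 Read-out is TP53 transcript level by microfluidic qRT-PCR, normalised to three housekeeping genes and fitted bidirectionally against DMSO. Human HepaRG cells received compounds for 48 h, highest concentration 100 uM.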

Read-out in experiment [18]: UDP glucuronosyltransferase (UGT1A1), UGT1A1 (gene 54658)
Description: LTEA_HepaRG_UGT1A1: Life Technologies and Expression Analysis (LTEA) Assay for UDP glucuronosyltransferase (UGT1A1) using HepaRG (AID 2283538). A digest of the protocol: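 Cells are plated, cultured 48 h, switched to serum-free induction medium, then dosed 48 h at eight concentrations (max 100 uM, 0.5% DMSO). RNA is isolated and UGT1A1 expression measured by qRT-PCR; changes versus DMSO are fitted in both directions.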

Read-out in experiment [19]: UDP glucuronosyltransferase (UGT1A6), UGT1A6 (gene 54578)
Description: LTEA_HepaRG_UGT1A6: Life Technologies and Expression Analysis (LTEA) Assay for UDP glucuronosyltransferase (UGT1A6) using HepaRG (AID 2283539). An outline of the steps:
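HepaRG, 48 h post-plating switch to serum-free induction medium; chemical 48 h, 100 uM top, half-log x8, duplicate, 0.5% DMSO. Phenobarbital 1mM induction control. UGT1A6 mRNA by TaqMan qRT-PCR; gain/loss fit vs DMSO.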

Read-out in experiment [20]: NAD(P)H dehydrogenase [quinone] 1 (NQO1), NQO1 (gene 1728)
Put plainly: LTEA_HepaRG_NQO1: Life Technologies and Expression Analysis (LTEA) Assay for NAD(P)H dehydrogenase [quinone] 1 (NQO1) using HepaRG (AID 2283526). An outline of the steps: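 Transcript induction or suppression is quantified by qRT-PCR in human HepaRG liver cells dosed for 48 hours. Eight half-log concentrations topping at 100 uM are used, with 0.5% DMSO as vehicle and baseline.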

Chain of Nuclear factor erythroid 2-related factor 2 (Homo sapiens) (Q16236 whole entry, looked up): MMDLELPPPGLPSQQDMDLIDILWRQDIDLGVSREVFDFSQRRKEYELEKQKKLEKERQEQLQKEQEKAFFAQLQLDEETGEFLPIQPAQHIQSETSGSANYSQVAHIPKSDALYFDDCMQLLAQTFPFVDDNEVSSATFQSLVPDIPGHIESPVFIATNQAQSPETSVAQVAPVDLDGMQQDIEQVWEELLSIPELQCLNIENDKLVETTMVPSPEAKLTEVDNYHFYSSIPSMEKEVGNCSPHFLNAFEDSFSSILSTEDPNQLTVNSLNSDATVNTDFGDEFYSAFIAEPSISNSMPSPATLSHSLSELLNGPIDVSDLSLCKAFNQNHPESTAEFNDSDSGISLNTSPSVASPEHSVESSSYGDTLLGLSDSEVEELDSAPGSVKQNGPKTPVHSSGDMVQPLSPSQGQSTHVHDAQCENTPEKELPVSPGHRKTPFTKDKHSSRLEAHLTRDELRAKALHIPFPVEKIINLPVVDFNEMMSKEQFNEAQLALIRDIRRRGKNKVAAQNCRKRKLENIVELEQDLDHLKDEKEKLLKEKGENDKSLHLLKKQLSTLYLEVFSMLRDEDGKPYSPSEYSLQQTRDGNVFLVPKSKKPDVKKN
Chain of Cellular tumor antigen p53 (Homo sapiens) (P04637 whole entry, looked up): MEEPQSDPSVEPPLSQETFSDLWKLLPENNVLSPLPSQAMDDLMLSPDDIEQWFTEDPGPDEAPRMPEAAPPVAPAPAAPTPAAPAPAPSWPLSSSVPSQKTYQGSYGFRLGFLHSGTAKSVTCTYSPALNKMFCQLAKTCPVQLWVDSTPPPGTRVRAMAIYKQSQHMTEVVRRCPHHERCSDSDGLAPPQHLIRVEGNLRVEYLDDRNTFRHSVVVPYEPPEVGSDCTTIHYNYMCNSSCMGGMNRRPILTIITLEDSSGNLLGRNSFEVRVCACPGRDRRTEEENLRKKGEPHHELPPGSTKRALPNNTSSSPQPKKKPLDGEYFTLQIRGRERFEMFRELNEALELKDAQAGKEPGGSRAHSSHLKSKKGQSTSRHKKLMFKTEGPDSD
Chain of Signal transducer and activator of transcription 3 (Homo sapiens) (P40763 whole entry, looked up): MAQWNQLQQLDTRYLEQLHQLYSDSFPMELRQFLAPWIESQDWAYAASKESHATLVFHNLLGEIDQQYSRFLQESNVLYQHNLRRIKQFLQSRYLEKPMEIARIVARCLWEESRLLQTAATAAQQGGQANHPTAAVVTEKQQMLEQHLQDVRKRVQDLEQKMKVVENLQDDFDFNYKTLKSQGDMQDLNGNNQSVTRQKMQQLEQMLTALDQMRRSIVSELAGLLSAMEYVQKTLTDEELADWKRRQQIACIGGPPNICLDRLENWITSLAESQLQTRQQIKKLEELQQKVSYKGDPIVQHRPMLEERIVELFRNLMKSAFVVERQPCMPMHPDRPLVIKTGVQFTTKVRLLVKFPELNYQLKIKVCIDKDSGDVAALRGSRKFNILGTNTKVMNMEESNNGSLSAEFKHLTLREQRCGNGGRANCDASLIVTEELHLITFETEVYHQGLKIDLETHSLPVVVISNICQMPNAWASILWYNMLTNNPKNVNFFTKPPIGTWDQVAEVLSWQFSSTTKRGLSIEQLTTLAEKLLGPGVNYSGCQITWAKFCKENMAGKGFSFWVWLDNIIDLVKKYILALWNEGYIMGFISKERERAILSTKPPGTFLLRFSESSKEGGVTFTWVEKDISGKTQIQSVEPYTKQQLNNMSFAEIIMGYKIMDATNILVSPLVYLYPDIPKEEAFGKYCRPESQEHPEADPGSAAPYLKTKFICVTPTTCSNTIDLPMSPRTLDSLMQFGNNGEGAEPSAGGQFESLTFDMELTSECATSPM
Chain of Nuclear factor NF-kappa-B p105 subunit (Homo sapiens) (P19838 whole entry, looked up): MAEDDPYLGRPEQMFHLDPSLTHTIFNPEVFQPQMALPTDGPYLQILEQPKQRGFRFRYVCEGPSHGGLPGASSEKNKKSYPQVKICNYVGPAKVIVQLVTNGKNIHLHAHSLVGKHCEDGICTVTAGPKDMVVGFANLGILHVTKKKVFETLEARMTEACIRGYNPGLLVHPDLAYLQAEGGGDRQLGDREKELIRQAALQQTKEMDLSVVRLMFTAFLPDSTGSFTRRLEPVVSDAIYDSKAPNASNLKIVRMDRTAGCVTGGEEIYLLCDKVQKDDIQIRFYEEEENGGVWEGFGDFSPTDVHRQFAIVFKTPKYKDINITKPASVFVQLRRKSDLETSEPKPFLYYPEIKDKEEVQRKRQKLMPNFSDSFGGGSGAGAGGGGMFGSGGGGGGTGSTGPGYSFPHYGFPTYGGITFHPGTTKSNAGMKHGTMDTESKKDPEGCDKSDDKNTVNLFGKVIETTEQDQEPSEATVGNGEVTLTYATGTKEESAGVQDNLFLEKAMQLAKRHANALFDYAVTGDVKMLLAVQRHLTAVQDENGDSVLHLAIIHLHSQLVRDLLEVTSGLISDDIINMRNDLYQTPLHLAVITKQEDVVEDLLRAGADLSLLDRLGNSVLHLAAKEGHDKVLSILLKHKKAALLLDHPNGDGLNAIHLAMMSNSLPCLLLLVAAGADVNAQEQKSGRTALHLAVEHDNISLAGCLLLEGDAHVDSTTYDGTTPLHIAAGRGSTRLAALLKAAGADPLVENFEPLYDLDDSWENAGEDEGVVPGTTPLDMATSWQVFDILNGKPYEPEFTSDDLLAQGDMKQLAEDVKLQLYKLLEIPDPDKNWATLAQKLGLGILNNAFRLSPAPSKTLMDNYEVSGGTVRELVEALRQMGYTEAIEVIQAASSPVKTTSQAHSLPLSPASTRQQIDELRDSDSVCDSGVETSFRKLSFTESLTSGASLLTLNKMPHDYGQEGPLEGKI

Turning to `CN1C(=O)CC[C@H]1c1cccnc1`, the result in [1], in experiment [2], in [3], in experiment [4], in experiment [5] and in [6] was inactive. The outcome in experiment [7], in [8], in experiment [9], in experiment [10], in experiment [11] and in experiment [12] was inactive. Besides, the compound was classed as inactive in experiment [13], in experiment [14], in [15], in experiment [16], in experiment [17] and in [18]. In experiment [19], the result was inactive.

`O=c1ccc2ccccc2o1`: the result in [1], in [2], in experiment [3], in experiment [4], in experiment [5] and in [6] was inactive. The compound was classed as inactive in experiment [20], in experiment [7], in experiment [8], in experiment [10], in experiment [11] and in experiment [12]. For the same compound, the result in experiment [13], in experiment [14], in experiment [15], in [16], in experiment [17] and in [19] was inactive. Besides, the AC50 in experiment [18] was 65.4 µM (active).

As to `O=CCCCC=O`, the result in experiment [1], in experiment [2], in experiment [3], in experiment [4], in [5] and in experiment [20] was inactive. Moreover, the outcome in experiment [7], in [8], in experiment [9], in [10], in experiment [11] and in experiment [12] was inactive. In addition, the result in [13], in [14], in experiment [15], in experiment [16], in experiment [17] and in experiment [18] was inactive. In experiment [19], the result was inactive.

With `CCCCCCCCCC(=O)O`, the compound was called inactive in experiment [1], in experiment [2], in experiment [3], in experiment [4], in experiment [5] and in experiment [6]. Besides, the compound was classed as inactive in [20], in experiment [7], in [8], in experiment [9], in [10] and in experiment [11]. The compound was called inactive in experiment [12], in [13], in experiment [14], in experiment [15], in experiment [16] and in experiment [17]. Further, the compound was called inactive in experiment [18] and in [19].

As to `CC(C)(c1cc(Br)c(O)c(Br)c1)c1cc(Br)c(O)c(Br)c1`, the call in experiment [1], in [2], in [3], in experiment [7], in [8] and in [9] was inactive. The result in experiment [10], in experiment [13], in experiment [14], in experiment [15], in experiment [16] and in experiment [19] was inactive. The AC50 in [4] is 72.7 µM (active); in experiment [5], 53.4 µM (active); in experiment [20] it was 86.6 µM (active); in [11], 91.4 µM (active); in experiment [12], 89.1 µM (active); in experiment [17], 89.2 µM (active). In addition, the AC50 in experiment [18] was 78.2 µM (active).

Turning to `CCN(Cc1cccc(S(=O)(=O)O)c1)c1ccc(C(=C2C=CC(=[N+](CC)Cc3cccc(S(=O)(=O)O)c3)C=C2)c2ccccc2S(=O)(=O)[O-])cc1`, the call in experiment [1], in experiment [2], in experiment [3], in [4], in [5] and in [6] was inactive. The compound was called inactive in [20], in experiment [7], in experiment [8], in experiment [10], in experiment [11] and in [12]. Besides, the outcome in experiment [13], in experiment [14], in experiment [15], in experiment [16], in experiment [17] and in [18] was inactive. Further, the compound was classed as inactive in experiment [19].
